What all share (assay): DAPPL (digital affinity profiling via proximity ligation, sequencing); 10 mM Tris-HCl pH 7.5, 50 mM NaCl, 1 mM DTT, 4% glycerol, room temperature, 30 min; GST-TFs on glutathione beads, 16-mer random dsDNA library, 0.1% formaldehyde crosslink after washing; high values mean tight binding
One experiment has as its target T1, FEV (Homo sapiens, UniProt Q99581 1-238).
T1 sequence: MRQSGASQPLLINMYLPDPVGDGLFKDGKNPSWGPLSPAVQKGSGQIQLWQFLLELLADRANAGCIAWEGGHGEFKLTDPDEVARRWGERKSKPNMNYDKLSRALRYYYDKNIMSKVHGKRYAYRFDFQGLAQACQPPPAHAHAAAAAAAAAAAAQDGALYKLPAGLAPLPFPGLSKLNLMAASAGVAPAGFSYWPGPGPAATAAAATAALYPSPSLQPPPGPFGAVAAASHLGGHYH
As to conditions: protein: recombinant; tags: N-terminal GST; dsDNA, one strand shown. In a few lines: (§1)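 Binding signal is each hexamer's read frequency for a factor divided by its frequency in the tag-only sample. The factors were GST-fused human transcription factors from yeast, captured on glutathione beads, DNA-barcoded and pooled with that sample. Pools were incubated with 200 nmole of a random double-stranded 16-mer DNA library in Tris/NaCl/DTT/glycerol buffer at room temperature for 30 min, then washed, crosslinked with 0.1% formaldehyde, proximity-ligated with BsaI/T4 ligase (1 h, 37 °C), PCR-amplified and sequenced on an Illumina NextSeq500.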

Another experiment deals with ETV5 (Homo sapiens, UniProt P41161 1-510). The following applies: protein: recombinant; tags: N-terminal GST; dsDNA, one strand shown. In a few lines:
as §1

The target of a further experiment is HSF1 (Homo sapiens, UniProt Q00613 1-529). As to conditions: protein: recombinant; tags: N-terminal GST; chain copies: 3; dsDNA, one strand shown. Summed up: as §1
In the next experiment the target is T2, SPIC (Homo sapiens, UniProt Q8N5J4 1-248).
T2 sequence: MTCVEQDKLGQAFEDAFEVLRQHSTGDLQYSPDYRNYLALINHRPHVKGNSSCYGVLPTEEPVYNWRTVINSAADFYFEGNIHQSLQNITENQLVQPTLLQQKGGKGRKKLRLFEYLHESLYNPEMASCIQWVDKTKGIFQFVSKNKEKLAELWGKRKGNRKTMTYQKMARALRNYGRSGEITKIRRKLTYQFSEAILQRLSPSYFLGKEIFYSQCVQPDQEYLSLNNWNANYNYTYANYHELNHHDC
As to conditions: protein: recombinant; tags: N-terminal GST; dsDNA, one strand shown. Summed up: as §1

The target of the next experiment is ELF4 (Homo sapiens, UniProt Q99607 1-663). The following applies: protein: recombinant; tags: N-terminal GST; dsDNA, one strand shown. In a few lines: as §1
For the next experiment, the target named is T3, ELK4 (Homo sapiens, UniProt P28324-2 1-405).
T3 sequence: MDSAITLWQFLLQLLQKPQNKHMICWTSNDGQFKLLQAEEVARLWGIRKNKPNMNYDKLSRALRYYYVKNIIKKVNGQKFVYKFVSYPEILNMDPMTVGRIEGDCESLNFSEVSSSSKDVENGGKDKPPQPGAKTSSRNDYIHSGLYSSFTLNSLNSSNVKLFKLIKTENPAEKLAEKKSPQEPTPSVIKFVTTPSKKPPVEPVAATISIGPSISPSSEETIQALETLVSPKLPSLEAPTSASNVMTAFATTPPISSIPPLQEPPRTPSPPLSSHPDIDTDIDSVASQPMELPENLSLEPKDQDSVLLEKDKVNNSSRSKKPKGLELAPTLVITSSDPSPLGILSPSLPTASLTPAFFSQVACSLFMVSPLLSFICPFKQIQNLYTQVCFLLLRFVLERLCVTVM
As to conditions: protein: recombinant; tags: N-terminal GST; dsDNA, one strand shown. Summed up: as §1

For a further experiment, the target named is T4, ETV2 (Homo sapiens, UniProt O00321 1-342).
T4 sequence: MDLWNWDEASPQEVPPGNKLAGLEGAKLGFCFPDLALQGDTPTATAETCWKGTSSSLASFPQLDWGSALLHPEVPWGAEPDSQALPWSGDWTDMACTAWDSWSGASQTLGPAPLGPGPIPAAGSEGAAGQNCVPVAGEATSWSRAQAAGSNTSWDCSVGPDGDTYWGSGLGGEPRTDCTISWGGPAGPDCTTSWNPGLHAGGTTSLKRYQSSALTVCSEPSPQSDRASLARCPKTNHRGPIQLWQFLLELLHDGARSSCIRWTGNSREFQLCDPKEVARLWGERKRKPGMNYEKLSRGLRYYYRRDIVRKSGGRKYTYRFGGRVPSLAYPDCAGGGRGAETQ
The following applies: protein: recombinant; tags: N-terminal GST; dsDNA, one strand shown. Summed up:
as §1

In another experiment the target is T5, ELF3 (Homo sapiens, UniProt P78545 1-371).
T5 sequence: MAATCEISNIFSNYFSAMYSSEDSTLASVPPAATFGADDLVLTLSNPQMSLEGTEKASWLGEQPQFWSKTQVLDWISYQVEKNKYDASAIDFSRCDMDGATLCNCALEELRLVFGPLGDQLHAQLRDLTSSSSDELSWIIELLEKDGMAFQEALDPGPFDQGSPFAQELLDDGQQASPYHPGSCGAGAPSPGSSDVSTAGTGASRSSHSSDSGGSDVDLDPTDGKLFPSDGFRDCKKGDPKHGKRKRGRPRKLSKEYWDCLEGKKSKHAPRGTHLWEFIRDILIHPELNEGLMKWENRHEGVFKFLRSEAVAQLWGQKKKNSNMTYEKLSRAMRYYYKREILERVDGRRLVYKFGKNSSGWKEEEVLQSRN
As to conditions: protein: recombinant; tags: N-terminal GST; dsDNA, one strand shown. Summed up: as §1

The target in the next experiment is CRX (Homo sapiens, UniProt O43186 1-299). The following applies: protein: recombinant; tags: N-terminal GST; dsDNA, one strand shown. Summed up:
as §1

The target of a further experiment is ETV1 (Homo sapiens, UniProt P50549 1-477). As to conditions: protein: recombinant; tags: N-terminal GST; dsDNA, one strand shown. In a few lines: as §1
Another experiment addresses T6, ERF (Homo sapiens, UniProt P50548 1-548).
T6 sequence: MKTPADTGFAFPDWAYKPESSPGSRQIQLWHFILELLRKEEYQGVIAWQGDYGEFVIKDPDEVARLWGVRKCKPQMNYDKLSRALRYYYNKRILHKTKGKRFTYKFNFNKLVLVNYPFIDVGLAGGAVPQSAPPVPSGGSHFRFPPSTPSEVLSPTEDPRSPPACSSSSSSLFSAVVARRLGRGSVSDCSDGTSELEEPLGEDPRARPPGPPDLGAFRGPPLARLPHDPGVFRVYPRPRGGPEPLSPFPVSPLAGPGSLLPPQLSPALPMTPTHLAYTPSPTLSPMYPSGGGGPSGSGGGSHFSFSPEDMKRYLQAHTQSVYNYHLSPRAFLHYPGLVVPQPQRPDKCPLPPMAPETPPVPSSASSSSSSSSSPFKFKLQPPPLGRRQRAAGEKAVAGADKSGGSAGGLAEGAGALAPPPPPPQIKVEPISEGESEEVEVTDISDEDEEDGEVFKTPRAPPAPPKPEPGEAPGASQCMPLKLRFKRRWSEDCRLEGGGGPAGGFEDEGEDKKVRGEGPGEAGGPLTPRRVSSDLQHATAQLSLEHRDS
As to conditions: protein: recombinant; tags: N-terminal GST; dsDNA, one strand shown. In a few lines:
as §1

The target of the next experiment is T7, ETV3L (Homo sapiens, UniProt Q6ZN32 1-361).
T7 sequence: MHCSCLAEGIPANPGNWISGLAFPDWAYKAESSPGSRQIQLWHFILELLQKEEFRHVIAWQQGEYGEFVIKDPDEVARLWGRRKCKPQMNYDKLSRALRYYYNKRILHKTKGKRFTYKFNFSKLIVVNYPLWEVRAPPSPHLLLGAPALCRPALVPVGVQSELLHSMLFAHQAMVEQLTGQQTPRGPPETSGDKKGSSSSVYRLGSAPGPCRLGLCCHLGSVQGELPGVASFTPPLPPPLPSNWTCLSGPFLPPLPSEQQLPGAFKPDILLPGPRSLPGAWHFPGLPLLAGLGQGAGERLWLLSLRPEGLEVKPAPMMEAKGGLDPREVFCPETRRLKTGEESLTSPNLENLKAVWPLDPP
As to conditions: protein: recombinant; tags: N-terminal GST; dsDNA, one strand shown. Summed up:
as §1

The next experiment has as its target T8, ETS2 (Homo sapiens, UniProt P15036 1-469).
T8 sequence: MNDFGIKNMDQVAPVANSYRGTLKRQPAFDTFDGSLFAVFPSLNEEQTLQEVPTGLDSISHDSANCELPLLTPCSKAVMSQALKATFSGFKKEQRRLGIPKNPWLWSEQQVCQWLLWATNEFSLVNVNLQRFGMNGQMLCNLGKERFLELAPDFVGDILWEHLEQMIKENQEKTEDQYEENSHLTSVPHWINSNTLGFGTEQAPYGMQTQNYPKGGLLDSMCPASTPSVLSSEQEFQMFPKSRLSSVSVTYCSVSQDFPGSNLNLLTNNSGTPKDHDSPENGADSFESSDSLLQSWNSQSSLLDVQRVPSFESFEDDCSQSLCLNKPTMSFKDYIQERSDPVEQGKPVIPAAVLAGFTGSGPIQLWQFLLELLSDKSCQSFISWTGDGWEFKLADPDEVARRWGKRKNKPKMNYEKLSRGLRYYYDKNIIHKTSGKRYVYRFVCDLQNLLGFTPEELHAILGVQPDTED
The following applies: protein: recombinant; tags: N-terminal GST; dsDNA, one strand shown. Summed up:
as §1

A further experiment concerns the target T9, SPDEF (Homo sapiens, UniProt O95238 1-335).
T9 sequence: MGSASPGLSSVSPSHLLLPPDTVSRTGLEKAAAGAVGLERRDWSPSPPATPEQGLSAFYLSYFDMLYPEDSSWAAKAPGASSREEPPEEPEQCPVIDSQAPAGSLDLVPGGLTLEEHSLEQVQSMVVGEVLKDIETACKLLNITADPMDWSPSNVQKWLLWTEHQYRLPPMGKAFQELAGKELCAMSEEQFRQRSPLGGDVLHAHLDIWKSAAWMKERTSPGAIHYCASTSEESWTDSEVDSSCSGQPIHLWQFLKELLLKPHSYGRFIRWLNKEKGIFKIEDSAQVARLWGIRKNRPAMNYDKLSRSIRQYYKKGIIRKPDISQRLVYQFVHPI
The following applies: protein: recombinant; tags: N-terminal GST; dsDNA, one strand shown. Summed up:
as §1

The target of a further experiment is T10, ETV7 (Homo sapiens, UniProt Q9Y603 1-341).
T10 sequence: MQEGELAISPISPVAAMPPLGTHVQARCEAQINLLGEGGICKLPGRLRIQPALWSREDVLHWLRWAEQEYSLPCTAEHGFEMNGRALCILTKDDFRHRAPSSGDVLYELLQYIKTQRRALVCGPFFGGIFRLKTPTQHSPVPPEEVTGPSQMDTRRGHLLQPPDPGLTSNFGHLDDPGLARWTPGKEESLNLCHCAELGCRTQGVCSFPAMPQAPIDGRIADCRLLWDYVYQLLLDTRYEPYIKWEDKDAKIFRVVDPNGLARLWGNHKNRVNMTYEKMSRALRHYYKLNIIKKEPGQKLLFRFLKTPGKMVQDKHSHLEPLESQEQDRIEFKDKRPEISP
The following applies: protein: recombinant; tags: N-terminal GST; dsDNA, one strand shown. In a few lines: as §1

For the next experiment, the target named is T11, ELF5 (Homo sapiens, UniProt Q9UKW6-2 1-255).
T11 sequence: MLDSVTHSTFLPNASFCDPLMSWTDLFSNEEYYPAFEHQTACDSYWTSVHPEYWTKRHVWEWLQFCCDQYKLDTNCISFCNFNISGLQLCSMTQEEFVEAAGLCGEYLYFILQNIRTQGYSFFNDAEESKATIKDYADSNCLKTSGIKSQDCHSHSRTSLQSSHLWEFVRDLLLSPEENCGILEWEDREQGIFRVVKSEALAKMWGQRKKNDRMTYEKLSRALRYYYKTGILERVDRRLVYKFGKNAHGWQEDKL
As to conditions: protein: recombinant; tags: N-terminal GST; dsDNA, one strand shown. In a few lines: as §1

For the next experiment, the target named is T12, ETV3 (Homo sapiens, UniProt P41162-2 1-143).
T12 sequence: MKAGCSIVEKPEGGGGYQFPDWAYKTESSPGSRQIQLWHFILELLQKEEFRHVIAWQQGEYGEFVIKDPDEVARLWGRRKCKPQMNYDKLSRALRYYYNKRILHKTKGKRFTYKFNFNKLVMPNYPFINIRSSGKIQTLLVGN
As to conditions: protein: recombinant; tags: N-terminal GST; dsDNA, one strand shown. Summed up:
as §1

The target in a further experiment is ETV6 (Homo sapiens, UniProt P41212 1-452). As to conditions: protein: recombinant; tags: N-terminal GST; dsDNA, one strand shown. In a few lines:
as §1

Chain of CRX (O43186 whole entry): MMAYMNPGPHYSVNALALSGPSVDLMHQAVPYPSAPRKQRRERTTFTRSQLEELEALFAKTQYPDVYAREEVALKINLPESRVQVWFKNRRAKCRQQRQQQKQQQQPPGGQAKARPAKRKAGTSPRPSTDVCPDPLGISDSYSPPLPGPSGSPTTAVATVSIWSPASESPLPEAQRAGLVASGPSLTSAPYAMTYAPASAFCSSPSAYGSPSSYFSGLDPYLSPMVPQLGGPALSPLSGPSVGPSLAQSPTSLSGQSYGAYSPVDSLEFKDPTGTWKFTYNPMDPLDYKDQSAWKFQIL
Chain of ETV5 (P41161 whole entry): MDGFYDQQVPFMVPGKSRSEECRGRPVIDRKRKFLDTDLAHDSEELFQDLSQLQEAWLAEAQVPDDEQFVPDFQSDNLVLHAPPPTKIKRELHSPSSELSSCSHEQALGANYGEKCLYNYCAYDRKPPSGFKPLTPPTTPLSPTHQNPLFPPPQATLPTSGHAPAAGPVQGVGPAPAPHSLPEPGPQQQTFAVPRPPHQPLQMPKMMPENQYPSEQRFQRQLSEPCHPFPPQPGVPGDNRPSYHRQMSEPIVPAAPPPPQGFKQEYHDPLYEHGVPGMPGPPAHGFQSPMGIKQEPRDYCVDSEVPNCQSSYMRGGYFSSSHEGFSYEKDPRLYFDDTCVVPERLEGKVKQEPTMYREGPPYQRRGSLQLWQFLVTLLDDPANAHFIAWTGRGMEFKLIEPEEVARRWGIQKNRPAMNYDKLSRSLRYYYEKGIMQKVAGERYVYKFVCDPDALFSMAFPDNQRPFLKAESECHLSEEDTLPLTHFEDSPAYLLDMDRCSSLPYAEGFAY
Chain of ETV1 (P50549 whole entry): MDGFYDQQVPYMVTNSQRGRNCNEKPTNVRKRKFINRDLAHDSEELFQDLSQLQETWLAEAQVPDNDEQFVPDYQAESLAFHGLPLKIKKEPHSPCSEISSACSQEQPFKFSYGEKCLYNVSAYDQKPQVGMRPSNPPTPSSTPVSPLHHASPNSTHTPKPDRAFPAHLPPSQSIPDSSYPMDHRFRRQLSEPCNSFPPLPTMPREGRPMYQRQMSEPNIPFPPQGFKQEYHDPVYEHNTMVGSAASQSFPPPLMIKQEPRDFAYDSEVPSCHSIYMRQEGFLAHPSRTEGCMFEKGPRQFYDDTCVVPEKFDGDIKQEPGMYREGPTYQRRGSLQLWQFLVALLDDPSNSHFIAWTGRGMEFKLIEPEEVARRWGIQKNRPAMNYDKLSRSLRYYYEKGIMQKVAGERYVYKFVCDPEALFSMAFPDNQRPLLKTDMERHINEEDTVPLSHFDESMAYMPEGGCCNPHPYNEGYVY
Chain of HSF1 (Q00613 whole entry): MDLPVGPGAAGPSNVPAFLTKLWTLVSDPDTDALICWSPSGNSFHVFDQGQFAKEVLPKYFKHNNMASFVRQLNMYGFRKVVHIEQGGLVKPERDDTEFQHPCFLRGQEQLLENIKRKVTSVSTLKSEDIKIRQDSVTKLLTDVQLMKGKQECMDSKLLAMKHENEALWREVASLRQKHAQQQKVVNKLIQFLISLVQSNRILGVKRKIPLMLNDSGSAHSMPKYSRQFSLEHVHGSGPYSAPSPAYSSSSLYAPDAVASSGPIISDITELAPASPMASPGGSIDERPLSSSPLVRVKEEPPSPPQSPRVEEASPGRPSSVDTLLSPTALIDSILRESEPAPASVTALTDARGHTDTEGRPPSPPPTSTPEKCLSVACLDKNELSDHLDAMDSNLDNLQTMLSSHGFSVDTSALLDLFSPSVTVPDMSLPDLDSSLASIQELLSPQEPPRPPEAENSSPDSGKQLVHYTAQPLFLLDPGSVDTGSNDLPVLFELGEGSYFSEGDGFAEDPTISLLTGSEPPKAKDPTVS
Chain of ELF4 (Q99607 whole entry): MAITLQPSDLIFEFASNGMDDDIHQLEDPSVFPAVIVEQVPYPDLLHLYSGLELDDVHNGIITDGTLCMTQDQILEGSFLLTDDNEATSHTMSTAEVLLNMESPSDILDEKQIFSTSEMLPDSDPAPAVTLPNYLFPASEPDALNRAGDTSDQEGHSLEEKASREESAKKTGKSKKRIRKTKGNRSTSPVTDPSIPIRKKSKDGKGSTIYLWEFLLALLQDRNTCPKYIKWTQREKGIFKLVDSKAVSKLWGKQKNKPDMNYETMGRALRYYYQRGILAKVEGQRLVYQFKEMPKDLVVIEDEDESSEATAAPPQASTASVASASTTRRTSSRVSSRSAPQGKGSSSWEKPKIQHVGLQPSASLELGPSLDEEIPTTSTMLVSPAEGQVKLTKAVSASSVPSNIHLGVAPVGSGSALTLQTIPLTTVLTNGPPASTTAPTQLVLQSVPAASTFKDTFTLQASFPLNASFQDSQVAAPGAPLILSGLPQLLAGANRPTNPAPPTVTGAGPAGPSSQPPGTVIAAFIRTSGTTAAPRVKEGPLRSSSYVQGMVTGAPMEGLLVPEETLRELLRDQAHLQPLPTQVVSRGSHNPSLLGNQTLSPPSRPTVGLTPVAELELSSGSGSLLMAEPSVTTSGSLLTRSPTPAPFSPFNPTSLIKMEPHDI
Chain of ETV6 (P41212 whole entry): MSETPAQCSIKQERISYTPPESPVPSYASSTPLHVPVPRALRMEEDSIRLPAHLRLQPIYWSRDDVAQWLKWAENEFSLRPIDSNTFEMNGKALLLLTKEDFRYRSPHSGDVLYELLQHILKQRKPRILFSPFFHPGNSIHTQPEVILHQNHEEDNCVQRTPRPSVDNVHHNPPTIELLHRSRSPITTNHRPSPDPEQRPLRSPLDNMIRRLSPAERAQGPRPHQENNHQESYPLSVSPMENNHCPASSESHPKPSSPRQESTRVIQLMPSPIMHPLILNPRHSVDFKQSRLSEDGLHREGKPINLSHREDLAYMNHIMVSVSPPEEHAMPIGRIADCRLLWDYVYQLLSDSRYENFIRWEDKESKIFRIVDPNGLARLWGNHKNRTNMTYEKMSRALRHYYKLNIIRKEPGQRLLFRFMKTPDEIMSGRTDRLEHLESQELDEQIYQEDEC

Regarding CCAACT, the binding signal is 1.27 fold enrichment (6-mer frequency, TF over GST control) in the experiment with FEV; 1.16 fold enrichment (6-mer frequency, TF over GST control) with ETV5; 1.02 fold enrichment (6-mer frequency, TF over GST control) with HSF1; 1.4 fold enrichment (6-mer frequency, TF over GST control) in the experiment with SPIC; 1.29 fold enrichment (6-mer frequency, TF over GST control) in the experiment with ELF4; 1.27 fold enrichment (6-mer frequency, TF over GST control) with ELK4. Also, the binding signal is 1.11 fold enrichment (6-mer frequency, TF over GST control) in the experiment with ETV2; 1.21 fold enrichment (6-mer frequency, TF over GST control) with ELF3; 1.01 fold enrichment (6-mer frequency, TF over GST control) with CRX; 1.21 fold enrichment (6-mer frequency, TF over GST control) with ETV1; 1.13 fold enrichment (6-mer frequency, TF over GST control) in the experiment with ERF; 1.21 fold enrichment (6-mer frequency, TF over GST control) in the experiment with ETV3L. Further, the binding signal was 1.24 fold enrichment (6-mer frequency, TF over GST control) with ETS2; 1.27 fold enrichment (6-mer frequency, TF over GST control) with SPDEF; 1.2 fold enrichment (6-mer frequency, TF over GST control) in the experiment with ETV7; 1.17 fold enrichment (6-mer frequency, TF over GST control) with ELF5; 1.17 fold enrichment (6-mer frequency, TF over GST control) in the experiment with ETV3; 1.18 fold enrichment (6-mer frequency, TF over GST control) with ETV6.
